The source of these data is the supplement of paper PMC10037445.

Over roughly 2,900 compounds, “NF-kB SEAP reporter activity, fold change vs agonist alone” has its median near 0.99; the highest 2% begin near 2.6. This is one part of a sample in which the highest values are shown more often than they occur.

In experiment [1] the test system is RAW-Dual. The experiment can be described thus: NF-kB SEAP reporter activity, fold change vs agonist alone; higher = enhanced NF-kB activity. The gist of the method:
(§1)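 Supernatant from RAW-Dual macrophages was read after 20 hours for IRF by QuantiLuc luminescence and for NF-κB by QuantiBlue absorbance at 620 nm. The cells (50,000 cells/well in DMEM, 384-well plates, 37 °C, 5% CO2) had received 50 nL of library stock by pin tool and, 1 h later, a PRR agonist. Reporter activity is expressed relative to agonist-alone wells as fold change, and wells were flagged cytotoxic if IncuCyte confluency was under 70% of agonist controls in both mask sets.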

For experiment [2], the system named is RAW-Dual. In words: NF-kB SEAP reporter activity, fold change vs agonist alone; cytotoxicity flag (confluency mask): not cytotoxic; higher = enhanced NF-kB activity. The gist of the method: as §1
Experiment [3] deals with RAW-Dual. The experiment can be described thus: NF-kB SEAP reporter activity, fold change vs agonist alone; cytotoxicity flag (confluency mask): cytotoxic (confluency <70% of control); higher = enhanced NF-kB activity. The gist of the method: as §1
[4] abbreviates: library stock concentration (final ~1000-fold dilution): 10 mM, cytotoxicity flag (confluency mask): not cytotoxic, agonist: Imiquimod (TLR7) […].
Where [5] appears, read: library stock concentration (final ~1000-fold dilution): 10 mM, cytotoxicity flag (confluency mask): not cytotoxic, agonist: MPLA (TLR4) […].
[6] abbreviates: agonist: ODN 1826 (TLR9) 0.5 ug/mL.
The mark [7] stands for this setting: agonist: Pam2CSK4 (TLR2/6) 0.1 ug/mL.
The mark [8] stands for this setting: agonist: Pam3CSK4 (TLR2/1) 0.1 ug/mL.
Setting [9] is: library stock concentration (final ~1000-fold dilution): 10 mM, cytotoxicity flag (confluency mask): cytotoxic (confluency <70% of control), agonist: Imiquimod (TLR7) […].
[10] abbreviates: library stock concentration (final ~1000-fold dilution): 10 mM, cytotoxicity flag (confluency mask): cytotoxic (confluency <70% of control), agonist: MPLA (TLR4) […].

`FC(F)F.N=C(N)NCCCC1NC(=O)C(CCCCN)NC(=O)C(Cc2ccc(O)cc2)NC(=O)C(CC(=O)O)NC(=O)CNC1=O.O=C(O)C(F)(F)F.O=CO` (centres undefined): the “NF-kB SEAP reporter activity” value turned out to be 0.972 in experiment [1] (setting [4]) and 1.04 in experiment [1] (setting [5]).

`FC(F)F.N=C(N)NCCCC1NC(=O)C(CCCCN)NC(=O)C(Cc2ccc(O)cc2)NC(=O)C(CC(=O)O)NC(=O)CNC1=O.O=C(O)C(F)(F)F.O=CO` (centres undefined) (library stock concentration (final ~1000-fold dilution): 10 mM): the “NF-kB SEAP reporter activity” value in experiment [2] (agonist: LPS (TLR4) 0.1 ug/mL) worked out at 1.23; in experiment [2] (setting [6]) it was 0.997; in experiment [2] (setting [7]), 1.14; in experiment [2] (setting [8]), 0.899.

With `c1cc(-c2cnn3cc(-c4ccc(N5CCNCC5)cc4)cnc23)c2cccnc2c1` (library stock concentration (final ~1000-fold dilution): 10 mM), the “NF-kB SEAP reporter activity” value in experiment [3] (agonist: LPS (TLR4) 0.1 ug/mL) was found to be 0.202; in experiment [3] (setting [6]), 0.193; in experiment [3] (setting [7]), 0.0775; in experiment [3] (setting [8]), 0.149.

Take `COc1cc(-c2cc(-c3ccc(N4CCNCC4)cc3)cnc2C)cc(OC)c1OC`: the “NF-kB SEAP reporter activity” value in experiment [1] (setting [4]) was found to be 1.28; in experiment [1] (setting [5]), 1.94.

As for `COc1cc(-c2cc(-c3cccc(O)c3)cnc2N)cc(OC)c1OC` (library stock concentration (final ~1000-fold dilution): 10 mM), the “NF-kB SEAP reporter activity” value was 1.87 in experiment [2] (agonist: LPS (TLR4) 0.1 ug/mL), 1.54 in experiment [2] (setting [6]), 1.09 in experiment [2] (setting [7]) and 1.39 in experiment [2] (setting [8]).

As for `COc1cc(-c2cc(-c3cccc(O)c3)cnc2N)cc(OC)c1OC`, the “NF-kB SEAP reporter activity” value turned out to be 1.24 in experiment [1] (setting [4]) and 1.77 in experiment [1] (setting [5]).

Turning to `c1cc(-c2cnn3cc(-c4ccc(N5CCNCC5)cc4)cnc23)c2cccnc2c1`, the “NF-kB SEAP reporter activity” value in experiment [1] (setting [9]) amounted to 0.258; in experiment [1] (setting [10]), 0.269.

Turning to `COc1cc(-c2cc(-c3ccc(N4CCNCC4)cc3)cnc2C)cc(OC)c1OC` (library stock concentration (final ~1000-fold dilution): 10 mM), the “NF-kB SEAP reporter activity” value in experiment [2] (agonist: LPS (TLR4) 0.1 ug/mL) amounted to 3.37; in experiment [2] (setting [6]) it was 0.202; in experiment [2] (setting [7]) it was 1.29; in experiment [2] (setting [8]), 1.57.

`C[C@@H]1O[C@@H](O[C@H]2[C@H](OC(=O)[C@]34CCC(C)(C)C[C@H]3C3=CC[C@@H]5[C@@]6(C)C[C@H](O)[C@H](O[C@@H]7O[C@H](CO)[C@@H](O)[C@H](O)[C@H]7O)[C@@](C)(CO)[C@@H]6CC[C@@]5(C)[C@]3(C)CC4)O[C@H](CO)[C@@H](O)[C@@H]2O)[C@H](O)[C@H](O)[C@H]1O[C@@H]1OC[C@@H](O)[C@H](O)[C@H]1O` (library stock concentration (final ~1000-fold dilution): 10 mM): the “NF-kB SEAP reporter activity” value in experiment [2] (agonist: LPS (TLR4) 0.1 ug/mL) was 1.11; in experiment [2] (setting [6]) it was 0.984; in experiment [2] (setting [7]), 1.04; in experiment [2] (setting [8]), 1.19.

As for `C[C@@H]1O[C@@H](O[C@H]2[C@H](OC(=O)[C@]34CCC(C)(C)C[C@H]3C3=CC[C@@H]5[C@@]6(C)C[C@H](O)[C@H](O[C@@H]7O[C@H](CO)[C@@H](O)[C@H](O)[C@H]7O)[C@@](C)(CO)[C@@H]6CC[C@@]5(C)[C@]3(C)CC4)O[C@H](CO)[C@@H](O)[C@@H]2O)[C@H](O)[C@H](O)[C@H]1O[C@@H]1OC[C@@H](O)[C@H](O)[C@H]1O`, the results for the “NF-kB SEAP reporter activity” value in experiment [1] (setting [4]) and in experiment [1] (setting [5]) were 0.83 and 1.01, respectively.

As to `CN(C)C(CCOc1cccc2ccccc12)c1ccccc1.Cl` (centres undefined), the results for the “NF-kB SEAP reporter activity” value in experiment [1] (setting [9]) and in experiment [1] (setting [10]) were 1.61 and 0.958, respectively.

For the compound `CN(C)C(CCOc1cccc2ccccc12)c1ccccc1.Cl` (centres undefined) (library stock concentration (final ~1000-fold dilution): 10 mM), the “NF-kB SEAP reporter activity” value in experiment [3] (agonist: LPS (TLR4) 0.1 ug/mL) was 1.05; in experiment [3] (setting [6]), 0.655; in experiment [3] (setting [7]), 0.546; in experiment [3] (setting [8]), 0.65.

Turning to `CCCSc1nc(NC2CC2c2ccc(F)c(F)c2)c2nnn(C3CC(OCCO)C(O)C3O)c2n1` (centres undefined) (library stock concentration (final ~1000-fold dilution): 10 mM), the “NF-kB SEAP reporter activity” value in experiment [3] (agonist: LPS (TLR4) 0.1 ug/mL) was 1.04; in experiment [3] (setting [6]) it was 0.615; in experiment [3] (setting [7]) it was 0.51; in experiment [3] (setting [8]), 0.332.

Turning to `CCCSc1nc(NC2CC2c2ccc(F)c(F)c2)c2nnn(C3CC(OCCO)C(O)C3O)c2n1` (centres undefined), the “NF-kB SEAP reporter activity” value amounted to 1.05 in experiment [1] (setting [9]) and 0.94 in experiment [1] (setting [10]).

For the compound `Cl.Cl.O=C(O)c1ccc(CN2CCC(CNC3CC3c3ccccc3)CC2)cc1` (centres undefined) (library stock concentration (final ~1000-fold dilution): 10 mM), the “NF-kB SEAP reporter activity” value in experiment [2] (agonist: LPS (TLR4) 0.1 ug/mL) was 1.01; in experiment [2] (setting [6]), 1.22; in experiment [2] (setting [7]), 0.875; in experiment [2] (setting [8]) it was 0.786.

Take `Cl.Cl.O=C(O)c1ccc(CN2CCC(CNC3CC3c3ccccc3)CC2)cc1` (centres undefined): the “NF-kB SEAP reporter activity” value in experiment [1] (setting [4]) worked out at 1.01; in experiment [1] (setting [5]), 1.05.

In the case of `COc1cnc(NS(=O)(=O)c2ccc(N)cc2)nc1`, the “NF-kB SEAP reporter activity” value in experiment [1] (setting [4]) is 0.927; in experiment [1] (setting [5]) it was 1.02.

Turning to `COc1cc(Nc2nc3ccccc3nc2NS(=O)(=O)c2ccc(NC(=O)c3ccc(C)c(OC)c3)cc2)cc(OC)c1`, the “NF-kB SEAP reporter activity” value in experiment [1] (setting [4]) was determined as 0.914; in experiment [1] (setting [5]), 0.963.

On to `COc1ccc(S(=O)(=O)Nc2cccnc2Nc2ccc(O)cc2)cc1` (library stock concentration (final ~1000-fold dilution): 10 mM), for which the “NF-kB SEAP reporter activity” value in experiment [2] (agonist: LPS (TLR4) 0.1 ug/mL) came to 4.93; in experiment [2] (setting [6]) it was 3.17; in experiment [2] (setting [7]), 1.86; in experiment [2] (setting [8]), 2.22.

`COc1cnc(NS(=O)(=O)c2ccc(N)cc2)nc1` (library stock concentration (final ~1000-fold dilution): 10 mM): the “NF-kB SEAP reporter activity” value in experiment [2] (agonist: LPS (TLR4) 0.1 ug/mL) worked out at 1.22; in experiment [2] (setting [6]), 0.999; in experiment [2] (setting [7]), 1.13; in experiment [2] (setting [8]) it was 1.19.

Consider `COc1ccc(S(=O)(=O)Nc2cccnc2Nc2ccc(O)cc2)cc1`, for which the “NF-kB SEAP reporter activity” value in experiment [1] (setting [4]) stood at 2.48; in experiment [1] (setting [5]) it was 1.92.

Take `COc1cc(Nc2nc3ccccc3nc2NS(=O)(=O)c2ccc(NC(=O)c3ccc(C)c(OC)c3)cc2)cc(OC)c1` (library stock concentration (final ~1000-fold dilution): 10 mM): the “NF-kB SEAP reporter activity” value in experiment [2] (agonist: LPS (TLR4) 0.1 ug/mL) worked out at 2.08; in experiment [2] (setting [6]), 1.04; in experiment [2] (setting [7]), 0.51; in experiment [2] (setting [8]), 0.561.

In the case of `CCC(C)n1cc(C)c2c(C(=O)NCc3c(C)cc(C)[nH]c3=O)cc(-c3ccc(N4CCNCC4)nc3)cc21` (centres undefined), the “NF-kB SEAP reporter activity” value in experiment [1] (library stock concentration (final ~1000-fold dilution): 2 mM, cytotoxicity flag (confluency mask): not cytotoxic, agonist: Imiquimod (TLR7) […]) was 0.954; in experiment [1] (library stock concentration (final ~1000-fold dilution): 2 mM, cytotoxicity flag (confluency mask): not cytotoxic, agonist: MPLA (TLR4) […]) it was 0.941.

Consider `CCC(C)n1cc(C)c2c(C(=O)NCc3c(C)cc(C)[nH]c3=O)cc(-c3ccc(N4CCNCC4)nc3)cc21` (centres undefined) (library stock concentration (final ~1000-fold dilution): 2 mM), for which the “NF-kB SEAP reporter activity” value was determined as 1.17 in experiment [2] (agonist: LPS (TLR4) 0.1 ug/mL), 0.973 in experiment [2] (setting [6]), 0.979 in experiment [2] (setting [7]) and 1.07 in experiment [2] (setting [8]).

For `COc1ccc(-c2cc(=O)c3c(O)c(OC)c(O)c(OC)c3o2)cc1` (library stock concentration (final ~1000-fold dilution): 10 mM), the “NF-kB SEAP reporter activity” value was found to be 1.27 in experiment [2] (agonist: LPS (TLR4) 0.1 ug/mL), 0.993 in experiment [2] (setting [6]), 1.14 in experiment [2] (setting [7]) and 1.05 in experiment [2] (setting [8]).

For the compound `COc1ccc(-c2cc(=O)c3c(O)c(OC)c(O)c(OC)c3o2)cc1`, the figures for the “NF-kB SEAP reporter activity” value in experiment [1] (setting [4]) and in experiment [1] (setting [5]) were 0.931 and 1.09, respectively.

`CC1(C(=O)O)CCC2(C)CCC3(C)C(=CC(=O)C4C5(C)CCC(OC6OC(C(=O)O)C(O)C(O)C6OC6OC(C(=O)O)C(O)C(O)C6O)C(C)(C)C5CCC43C)C2C1.N.N` (centres undefined) (library stock concentration (final ~1000-fold dilution): 10 mM): the “NF-kB SEAP reporter activity” value in experiment [2] (agonist: LPS (TLR4) 0.1 ug/mL) stood at 0.96; in experiment [2] (setting [6]), 0.88; in experiment [2] (setting [7]), 0.866; in experiment [2] (setting [8]), 1.15.

With `CC1(C(=O)O)CCC2(C)CCC3(C)C(=CC(=O)C4C5(C)CCC(OC6OC(C(=O)O)C(O)C(O)C6OC6OC(C(=O)O)C(O)C(O)C6O)C(C)(C)C5CCC43C)C2C1.N.N` (centres undefined), the “NF-kB SEAP reporter activity” value was found to be 0.926 in experiment [1] (setting [4]) and 1.03 in experiment [1] (setting [5]).
